Our source for the relative cell viability values is the supplement of paper PMC9492666.
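Also: breast cancer cell viability read out with the CCK-8 kit after co-treatment of each compound with the ferroptosis inducer RSL3.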

In this assay the test system is MDA-MB-231. The assay is described as follows: relative cell viability, compound + RSL3, vs DMSO (fraction of DMSO control); higher = less growth inhibition. The conditions noted are these: 72 h.
Turning to `N#Cc1c(O)c2c(-c3ccc(-c4ccccc4O)cc3)csc2[nH]c1=O` + COC(=O)c1ccc([C@H]2c3[nH]c4ccccc4c3C[C@H](C(=O)OC)N2C(=O)CCl)cc1 [RSL3], the relative cell viability is 0.423. As for `COC(=O)c1sccc1S(=O)(=O)Nc1ccc(Nc2ccccc2)cc1OC` + COC(=O)c1ccc([C@H]2c3[nH]c4ccccc4c3C[C@H](C(=O)OC)N2C(=O)CCl)cc1 [RSL3], the relative cell viability is 0.542.

Consider `CSc1ccc(C(=O)/C=C/c2cc(C)c(OC(C)(C)C(=O)O)c(C)c2)cc1` [Elafibranor] + COC(=O)c1ccc([C@H]2c3[nH]c4ccccc4c3C[C@H](C(=O)OC)N2C(=O)CCl)cc1 [RSL3], for which the relative cell viability is 0.685. For `CC(C)=CCC[C@](C)(O)[C@H]1CC[C@]2(C)[C@@H]1[C@H](O)C[C@@H]1[C@@]3(C)CC[C@H](O)C(C)(C)[C@@H]3[C@@H](O)C[C@]12C` [(20S)-Protopanaxatriol] + COC(=O)c1ccc([C@H]2c3[nH]c4ccccc4c3C[C@H](C(=O)OC)N2C(=O)CCl)cc1 [RSL3], the relative cell viability is 0.672. The result for `C=CC[S+]([O-])C[C@H](N)C(=O)O` (some centres not stated) [Alliin] + COC(=O)c1ccc([C@H]2c3[nH]c4ccccc4c3C[C@H](C(=O)OC)N2C(=O)CCl)cc1 [RSL3] reads 0.704.

For `CC(C)(C)c1ccc(-c2nc3ccccc3[nH]2)cc1` + COC(=O)c1ccc([C@H]2c3[nH]c4ccccc4c3C[C@H](C(=O)OC)N2C(=O)CCl)cc1 [RSL3], the relative cell viability was 0.399.

Consider `CC(C)(O)[C@@H]1Cc2cc3ccc(=O)oc3cc2O1` [marmesin] + COC(=O)c1ccc([C@H]2c3[nH]c4ccccc4c3C[C@H](C(=O)OC)N2C(=O)CCl)cc1 [RSL3], for which the relative cell viability was 0.59.
